Results taken from PubChem BioAssay (NCI).
Compounds without any hit were thinned out: in the full panel of roughly 83,000, 20% have a hit.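 Plates (96-well) were seeded with cells, treated with compound at one concentration, and incubated for 48 hours before percent growth was determined.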 Calls of active or inactive are those of the source. The calls were made as follows: active = growth percent below 10; inactive = the rest.

Columns and labels:
Assay in all cases: NCI-60 one-dose screen, 48 h (100 = growth as untreated, 0 = no growth, -100 = all killed)
Conditions in all cases: 10 µM unless noted
[1] = system: NCI-H23 lung
[2] = system: NCI-H226 lung
[3] = system: NCI-H322M lung
[4] = system: HOP-62 NSCLC
[5] = system: NCI-H460 lung
[6] = system: HOP-92 NSCLC
[7] = system: NCI-H522 lung
[8] = system: A549/ATCC NSCLC
[9] = system: 786-0 renal
[10] = system: COLO 205 colon

Measured: growth

C#C[C@@]1(O)[C@@H](CO)O[C@@H](n2cc(F)c3c(N)ncnc32)[C@@H]1O
active: [1] -30.5% | [2] -62.3% | [3] -2.54% | [5] 0.623% | [6] -15% | [7] -1.45% | [8] -37.9% | [9] -29.5% | [10] -43.4%
inactive: [4] 17.5%

COC(=O)c1oc2c(C(=O)/C=C/c3ccc(OC)cc3)c(OCCCN3CCCCC3)ccc2c1C
inactive: [1] 22.1% | [2] 89.4% | [3] 17.8% | [10] 29.2%
active: [4] 1.98% | [5] 4.2% | [6] -38.8% | [7] 1.11% | [8] -3.52% | [9] 1.16%

CC1=C/C(=N\N=C2/C=C(C)CC(C)(C)C2)CC(C)(C)C1
inactive: [1] 102% | [2] 106% | [3] 92.7% | [4] 90.9% | [5] 104% | [6] 92.3% | [7] 81.4% | [8] 88.6% | [9] 102% | [10] 119%

c1ccc(-c2cn3ccnc3c(-c3ccc4c(c3)ncn4C3CCCCC3)n2)cc1
inactive: [1] 103% | [2] 106% | [3] 97.1% | [4] 87.1% | [5] 104% | [6] 89.1% | [7] 83.9% | [8] 91% | [9] 91.8% | [10] 99.7%

COc1cc(NCC(=O)Nc2cc(Nc3ccc(C)cc3)ncn2)c(Cl)c(OC)c1Cl
inactive: [1] 91.7% | [2] 85.4% | [3] 84.8% | [4] 87% | [5] 101% | [6] 78.7% | [7] 74.1% | [8] 80.1% | [9] 96.7% | [10] 85.8%

CCOC(=O)c1c(C)nc2c(c1N)CC(=O)N2CCc1ccccc1
active: [4] 5.73% | [5] 6.52% | [7] -6.01% | [9] 8.72%
inactive: [1] 53.2% | [2] 42.1% | [3] 59.3% | [6] 25.3% | [8] 23% | [10] 10.7%

Cc1cc(C)cc(Nc2nccc(-c3c(-c4ccc(F)cc4)ncn3C3CCNCC3)n2)c1
active: [5] -5.36% | [7] -36.2% | [8] 6.65% | [10] -66%
inactive: [1] 43.1% | [2] 32.3% | [3] 32.2% | [4] 25.4% | [6] 26.7% | [9] 11.8%

N#Cc1ccc(Oc2ccc3ccc(=O)oc3c2)cc1
inactive: [1] 101% | [2] 102% | [3] 111% | [4] 102% | [5] 103% | [6] 67% | [7] 105% | [8] 109% | [9] 95.5% | [10] 102%

CC[C@]12C=CCN3CC[C@@]4(c5cc(NC(=O)CCC(=O)O[C@H]6CC[C@H]7[C@@H]8CC[C@H]9CC(=O)CC[C@]9(C)[C@H]8CC[C@]67C)c(OC)cc5N(C)[C@H]4[C@@](O)(C(=O)OC)[C@@H]1OC(C)=O)[C@@H]32
inactive: [1] 89.7% | [2] 70.9% | [3] 99% | [4] 95.6% | [5] 64.5% | [6] 52.4% | [7] 63.6% | [8] 56.7% | [9] 74.7% | [10] 69.1%

CCCCOc1nc2ccc(C)cc2cc1/C=C/C(=O)/C=C/c1ccc2c(c1)OCO2
inactive: [1] 82.4% | [2] 96.3% | [3] 88% | [4] 112% | [5] 103% | [6] 80.6% | [7] 60.6% | [8] 78.3% | [9] 97.9% | [10] 123%

CCOC(=O)c1sc(/N=C2\NC(=O)/C(=C/c3ccc(N4CCN(C)CC4)cc3)S2)nc1C
inactive: [1] 99.3% | [2] 99.7% | [3] 97.6% | [4] 105% | [5] 109% | [6] 108% | [7] 77.4% | [8] 89.6% | [9] 87% | [10] 109%

c1ccc2c3c([nH]c2c1)C(c1ccc(C2NCCc4c2[nH]c2ccccc42)cc1)NCC3 (stereo not given)
inactive: [1] 72.4% | [2] 77.1% | [6] 20.8%
active: [3] -1.54% | [4] -70.3% | [5] -71.6% | [7] -72.4% | [8] -85.1% | [9] -68.1% | [10] -81.5%

Cc1cc(C)nc(NS(=O)(=O)c2ccc(Nc3ccc4c5c(n(CCCN(C)C)c(=O)c4c3)-c3ccccc3C5=O)cc2)n1
inactive: [1] 83.9% | [2] 83.3% | [3] 109% | [4] 70.1% | [5] 28.9% | [6] 90.1% | [7] 73% | [8] 52.3% | [9] 80.5% | [10] 70.4%

OCCNc1nc(NCCO)nc(Nc2ccc(C3=NN(c4cc(Cl)cc(Cl)c4)C(c4ccc(C(F)(F)F)cc4)C3)cc2)n1 (stereo not given)
inactive: [1] 56.6% | [2] 80.2% | [3] 49.1% | [4] 32.5% | [5] 14.8% | [6] 65.8% | [7] 61.2% | [8] 32.9% | [10] 25.3%
active: [9] 2.27%

Sc1cccc2cccnc12
active: [5] 6.81% | [7] -12.6%
inactive: [1] 55.4% | [2] 55.7% | [3] 36.3% | [4] 36.7% | [6] 95.6% | [8] 19.1% | [9] 31.5% | [10] 24.4%

C[C@]12CC[C@@H]3c4ccc(O)cc4CC[C@H]3[C@@H]1C[C@H](O)C2
inactive: [1] 100% | [2] 104% | [3] 89.5% | [4] 72.8% | [5] 74.3% | [6] 86.1% | [7] 54.6% | [8] 49.5% | [9] 88.1% | [10] 128%
